Test results: PubChem BioAssay (NCI)
Compounds without any hit were thinned out: in the full panel of roughly 83,000, 20% have a hit.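 Results are percent growth after 48 hours of single-concentration exposure. 100 means growth as in untreated cells, lower positive values show inhibition; negative values down to -100 show cell death.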 A number with no mark means an inactive call. Active and inactive are the calls of the source. Rule for the calls: active = growth percent below 10; inactive = the rest.

Assays:
Test in all cases: NCI-60 one-dose screen, 48 h (100 = growth as untreated, 0 = no growth, -100 = all killed)
SK-MEL-2 melanoma = conditions: 10 µM unless noted
EKVX NSCLC = conditions: 10 µM unless noted
SN12C renal = conditions: 10 µM unless noted
UO-31 renal = conditions: 10 µM unless noted
TK-10 renal = conditions: 10 µM unless noted
ACHN renal = conditions: 10 µM unless noted
A498 renal = conditions: 10 µM
CCRF-CEM leukemia = conditions: 10 µM unless noted
MOLT-4 leukemia = conditions: 10 µM unless noted
SR leukemia = conditions: 10 µM unless noted
RPMI-8226 leukemia = conditions: 10 µM unless noted
OVCAR-8 ovarian = conditions: 10 µM unless noted
OVCAR-5 ovarian = conditions: 10 µM unless noted
OVCAR-4 ovarian = conditions: 10 µM unless noted
SK-OV-3 ovarian = conditions: 10 µM unless noted
IGROV1 ovarian = conditions: 10 µM unless noted
OVCAR-3 ovarian = conditions: 10 µM unless noted
HL-60(TB) leukemia = conditions: 10 µM unless noted
HS 578T breast = conditions: 10 µM unless noted
CAKI-1 renal = conditions: 10 µM unless noted

| SMILES | growth (SK-MEL-2 melanoma) | growth (EKVX NSCLC) | growth (SN12C renal) | growth (UO-31 renal) | growth (TK-10 renal) | growth (ACHN renal) | growth (A498 renal) | growth (CCRF-CEM leukemia) | growth (MOLT-4 leukemia) | growth (SR leukemia) | growth (RPMI-8226 leukemia) | growth (OVCAR-8 ovarian) | growth (OVCAR-5 ovarian) | growth (OVCAR-4 ovarian) | growth (SK-OV-3 ovarian) | growth (IGROV1 ovarian) | growth (OVCAR-3 ovarian) | growth (HL-60(TB) leukemia) | growth (HS 578T breast) | growth (CAKI-1 renal) |
| --- | --- | --- | --- | --- | --- | --- | --- | --- | --- | --- | --- | --- | --- | --- | --- | --- | --- | --- | --- | --- |
| COc1ccc2c(c1)c(-c1nc(-c3c[nH]c4ncccc34)cs1)cn2CCCCN1CCCCC1 | -53.2% (active) | 49.4% | -75.2% (active) | -87.6% (active) | -16.6% (active) | -92.2% (active) | 58.2% | -38.7% (active) | -60.3% (active) | -57.6% (active) | -43.6% (active) | -67.6% (active) | -15.7% (active) | -13.3% (active) | -61.5% (active) | -62.1% (active) | -71.4% (active) |  |  |  |
| O=C1NC(=O)C(=Cc2ccc(OCCCCC3CCCCC3)c(Cl)c2)C(=O)N1 | 89.5% | 95.9% | 77.3% | 81.2% | 94.1% | 104% |  | 90.1% | 96.5% | 106% | 97.7% | 101% | 98.8% | 105% | 99.9% | 104% | 106% | 92.8% | 105% |  |
| N#C[S-].[Au+].c1ccc(CN2[CH-]N(Cc3ccccc3)C(c3ccccc3)=C2c2ccccc2)cc1 | -1.84% (active) | 12.6% | 6.67% (active) | 4.03% (active) | 17.6% | 2.08% (active) | -37.3% (active) | 1.1% (active) | 3.58% (active) |  | -16.4% (active) |  | 36.8% | 19.4% | -0.746% (active) | 30.3% | -6.54% (active) | -44.1% (active) | 36.3% |  |
| Clc1ccc(COC(Cn2ccnc2)c2ccc(Cl)cc2Cl)cc1 (centres undefined) | 68.9% | 30.7% | 68.4% | 20.7% | 62% |  | 43.4% | 30.6% | -28.4% (active) | -25.9% (active) | 39.7% | 51.8% |  |  | 91.2% | 35% | 40.4% | -40.2% (active) | 69.2% | 21.4% |
| COC(=O)[C@H](Cc1ccccc1)NC(=O)c1csc([C@@H](C[C@H](C(C)C)N(C)C(=O)[C@@H](NC(=O)[C@H]2CCCCN2C)C2CC2)OC(C)=O)n1 | 15.3% | 29.9% | 21.6% | 35.9% |  | 28.9% | -7.28% (active) | 2.68% (active) | 10.1% | 6.23% (active) | 10.3% | 17% | 32.3% | 49.7% | 4.51% (active) | 29.1% | -21.4% (active) | -43.1% (active) | 6.85% (active) | 24.1% |
| O=[N+]([O-])c1cc([N+](=O)[O-])c(Nn2c3ccccc3c3ccccc32)c([N+](=O)[O-])c1 | -50.4% (active) | 6.19% (active) | 5.01% (active) | -3.91% (active) | 0.75% (active) |  | -43.2% (active) | -0.784% (active) | 0.889% (active) | 1.48% (active) | -20.5% (active) | 5.97% (active) | 29.4% | 6.45% (active) | -17.2% (active) | 22.8% | 12.4% |  | 5.42% (active) |  |
| CC1=C([Te]c2ccc(O)cc2)C(=O)c2ccccc2C1=O | 31.2% | -57% (active) | 11.5% |  | 36.1% | 5.62% (active) | -25.8% (active) | -13.4% (active) | -17% (active) | -14.8% (active) |  | 13.6% | 11.8% | -32.9% (active) | -15.5% (active) | -27% (active) | -63.7% (active) | -38% (active) | 8.43% (active) | -93.3% (active) |
| CCN(CC)CCOC(=O)C(OC(C)C)(c1ccccc1)c1ccccc1 | 88.2% | 93.5% | 106% |  | 89% | 104% | 72.6% | 102% | 93.1% |  | 102% | 106% | 92.9% | 103% | 94.4% | 87.2% | 97.3% | 99.6% | 93.4% | 87.2% |
| O=c1[nH]c2ccc([N+](=O)[O-])cc2c(=O)o1 | 111% | 107% | 98.2% | 90.7% | 104% | 93.3% |  | 96.1% |  |  | 98.5% | 104% | 101% |  | 102% | 105% | 113% |  |  |  |
| O=P(N1CC1)(N1CC1)N1CCc2ccccc21 | 121% | 119% | 92.4% | 92.2% | 110% | 108% |  | 104% |  |  |  | 103% | 112% | 115% | 111% | 130% | 107% |  | 106% |  |
| CC[C@H](C)[C@H](NC(=O)c1nccn1C)C(=O)N(C)[C@H](C[C@@H](OC(C)=O)c1nc(C(=O)N[C@@H](Cc2ccccc2)C[C@H](C)C(=O)OC)cs1)C(C)C | 28.5% | 52.8% | 40.2% |  | 41.9% | 42.3% | -9.78% (active) | 15.9% | 15.9% | 14.2% | 24.6% | 16.3% | 38% | 48.4% | 19.4% | 35.6% | -19.8% (active) | -43.5% (active) | 20.6% | 33.8% |
| CC(=O)ONc1ccc([N+](=O)[O-])c(C(F)(F)F)c1 | 102% | 87.6% | 107% | 77.2% | 112% |  | 103% | 97.7% | 96.4% | 103% | 93.9% | 109% | 103% | 98.2% |  | 107% | 104% | 90% | 90.7% |  |
| CC[C@H](C)[C@H](NC(=O)N[C@@H](C)c1ccccc1)C(=O)N(C)[C@H](C[C@@H](OC(C)=O)c1nc(C(=O)N[C@@H](Cc2ccccc2)C[C@H](C)C(=O)OC)cs1)C(C)C | -14.9% (active) | 36.7% | 39.9% | 28.5% |  | 21.5% | -4.53% (active) | 10.7% | 21.7% | 3.11% (active) | 16.1% |  | 17.8% | 37.1% | 36.1% | 24.1% | -36.6% (active) | -16.9% (active) | 0.903% (active) |  |
| C[C@@H]1O[C@@H](O[C@H]2C[C@@H](O)[C@]3(CO)C4C(CC[C@]3(O)C2)[C@@]2(O)CC[C@H](C3=CC(=O)OC3)[C@@]2(C)C[C@H]4O)[C@H](O)[C@H](O)[C@H]1O (some centres undefined) | -59.9% (active) | -74.3% (active) | -22.5% (active) | -87.3% (active) | -65% (active) |  | -6.39% (active) | -12% (active) | -29.4% (active) | -31.2% (active) | 17.8% | -81% (active) |  | -24.3% (active) | -88.2% (active) | -5.14% (active) | -96.2% (active) | -53.2% (active) | 22.3% | -73.4% (active) |
| CCOc1ccc(/C=C/[N+](=O)[O-])cc1 | 101% | 93.7% | 94.5% | 71.1% |  | 96.3% | 78.1% | 90.6% | 118% | 67.5% | -36.4% (active) | 101% | 89.8% | 87.9% | 111% | 86.5% | 86.3% | 105% |  | 101% |
| COC(=O)[C@H](Cc1ccccc1)NC(=O)c1csc([C@@H](C[C@H](C(C)C)N(C)C(=O)[C@@H](NC(=O)[C@H]2CCCN2C)C2CC2)OC(C)=O)n1 | 31.2% | 33.4% | 33% | 41.1% |  | 39.9% | 13.5% | 4.07% (active) | 5.46% (active) | 6.34% (active) | 10.9% | 27.3% | 36.1% |  | 52.8% | 39.1% | -3.48% (active) | -44.9% (active) | 14.6% | 36.8% |
| COC(=O)[C@@H](C)C[C@H](Cc1ccccc1)NC(=O)c1csc([C@@H](C[C@H](C(C)C)N(C)C(=O)[C@@H](NC(=O)[C@H]2CCCCN2C)c2ccc(F)cc2)OC(C)=O)n1 | 30.2% | 29.8% | 15.4% | 35.2% |  | 19.4% | -9.07% (active) | 8.77% (active) | 8.23% (active) | 6.27% (active) | 17.9% | 26.8% | 20.7% | 48.4% | 21.2% | 27% | -17% (active) | -42.6% (active) | 1.1% (active) | 14% |
